This note sets out measurements from PubChem BioAssay (NCATS).

Test in all cases: Cytotoxic Profiling of Annotated Libraries Using Quantitative High-Throughput Screening (AID 1296008); note: nearly all actives have a fitted effect of over 60% in size
What all share (details): Five cell lines viability, CellTiter-Glo ATP luminescence, 48-72 h; max response: active compounds read low

Assay [1] deals with CRL-7250. Put shortly:
(§1)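 Cytotoxicity was measured as CellTiter-Glo ATP luminescence, read after 10 min at room temperature. Compound treatment of the cells lasted 48 or 72 hr at 37 degrees Celsius in a qHTS format.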

The test system of assay [2] is HEK293. A digest of the protocol: as §1
Assay [3] deals with HaCat. Put shortly:
as §1

Assay [4] deals with KB-3-1. Put shortly: as §1
Assay [5] relates to NIH3T3. A digest of the protocol: as §1

Results filed as inconclusive are left out. Unmarked numbers belong to inactive results. Calls of active or inactive are those of the source. Calls come from the whole dose curve; as a rule, active = well fitted inhibition curve with a large enough effect; inconclusive = small, poorly fitted or top-dose-only effect; inactive = flat fitted curve, though single readings scatter.
% is set by controls: 0 for no effect and ±100 for the full control effect; potency is the fitted concentration of half-maximal effect.

As for `N#Cc1cc(F)cc(-c2nc(-c3ccccn3)no2)c1`, the max response in assay [1] was 1.54%; in assay [2], -8.23%; in assay [4], -6.38%; in assay [5], -10.9%. For the same molecule, the call in assay [3] was inactive.

On to `CO[C@H]1O[C@@H]2O[C@]3(C)CC[C@H]4[C@H](C)CC[C@@H]([C@H]1C)[C@@]24OO3`, for which the max response in assay [1] was -2.96%; in assay [3], -0.0315%; in assay [5], 4.96%. Moreover, the Potency in assay [2] was 10.3 µM (active). Moreover, in assay [4], the result was inactive.

Consider `CC1CC(C(O)C(C)(C)O)OC2CC3(C)C4(C)CCC5C(C)(C)C(=O)CCC5(C)C4CCC3(O)C12O` (stereo not given), for which the max response in assay [1] was 3.36%; in assay [2], -2.59%; in assay [3] it was 3.58%; in assay [5], 2.04%. For the same molecule, the molecule was called inactive in assay [4].

With `CCOC(=O)C(CCc1ccccc1)NC(C)C(=O)N1C(=O)N(C)CC1C(=O)O` (stereo not given), the max response in assay [1] is 3.58%; in assay [2] it was -4.81%; in assay [3], -19.4%; in assay [5], 1.45%. For the same molecule, the molecule was called inactive in assay [4].

Turning to `COC(=O)C1=CO[C@@H](O[C@@H]2O[C@H](CO)[C@@H](O)[C@H](O)[C@H]2O)[C@H]2[C@@H]1CC(OC)O[C@@H]2C` (stereo not given in full), the result in assay [1] was inactive. In addition, the max response is 4.51% in assay [2], -16.4% in assay [3], 3.52% in assay [4] and -1.67% in assay [5].

In the case of `O=C(NCc1cccc(O)c1)c1cc2cc(F)ccc2[nH]1`, the max response was 3.57% in assay [1]; -13.7% in assay [2]; -7.37% in assay [3]; -5.86% in assay [4]; -0.959% in assay [5].

With `C[C@@H]([C@@H](O)c1ccc(O)cc1)N1CCC(O)(c2ccccc2)CC1`, the max response in assay [1] is 0.694%; in assay [2] it was -2%; in assay [3] it was -0.788%; in assay [4], -1.25%; in assay [5], 1.49%.

On to `CCC1C(=O)N(C)c2cnc(Nc3ccc(C(=O)NC4CCC(N5CCN(CC6CC6)CC5)CC4)cc3OC)nc2N1C(C)C` (stereo not given), for which the Potency was 4.61 µM (active) in assay [1]; 0.0058 µM (active) in assay [2]; 36.6 nM (active) in assay [3]; 5.2 nM (active) in assay [4]; 1.64 µM (active) in assay [5].

For `COc1c2c(c(C)c3c1C(=O)OC3)OC1(C)CC(O)C(C(C)(C)O)C(C)(CCC(=O)O)C1C2` (stereo not given), the molecule was classed as inactive in assay [1] and in assay [4]. Further, the max response in assay [2] was -5.2%; in assay [3], -1.29%; in assay [5], 0.542%.

With `CC(=O)N[C@@H](CCCCN)C(=O)N(C)[C@@H](CC(C)C)C(=O)N[C@H](C(=O)N(C)[C@@H](Cc1ccccc1)C(=O)N[C@H](Cc1ccccc1)C(N)=O)C(C)C`, the molecule was called inactive in assay [1] and in assay [4]. The max response in assay [2] is -3.34%; in assay [3], -11.8%; in assay [5] it was -4.99%.

`O=C1N=C(N2CCOCC2)CN1c1ccc(Cl)cc1`: the max response was -3.02% in assay [1]; -16.9% in assay [2]; -30.2% in assay [3]; 2.82% in assay [4]; -0.0852% in assay [5].

For the molecule `C=C1CCC2C(C)(C)C(O)CCC2(C)C1CCC(C)CCO` (stereo not given), the max response in assay [1] is -1.18%; in assay [3], -1.49%; in assay [4] it was -10.1%; in assay [5], -0.535%. Moreover, the Potency in assay [2] was 11.4 µM (active).

Consider `CC(=O)CCC1=C(C)C(O[C@@H]2O[C@H](CO)[C@@H](O)[C@H](O)[C@H]2O)C(O)CC1(C)C` (stereo not given in full), for which the max response in assay [1] is -13.4%; in assay [2], 0.019%; in assay [3] it was 1.46%; in assay [4], 1.06%; in assay [5], 3.13%.

As for `CC(=O)OC[C@]12[C@H](OC(C)=O)C(=O)[C@@H]3[C@@H](OC(C)=O)[C@@]14O[C@@]3(C)COC(=O)c1cccnc1[C@@H](C)[C@H](C)C(=O)O[C@@H]([C@H](O)[C@@H]2OC(C)=O)[C@]4(C)O`, the max response in assay [1] was 0.341%; in assay [2], -0.596%; in assay [3] it was -0.606%; in assay [4], -8.82%; in assay [5], -21%.

In the case of `C[C@@H]1O[C@@H](O[C@H]2[C@H](OC(=O)[C@]34CCC(C)(C)C[C@H]3C3=CCC5[C@@]6(C)C[C@H](O)[C@H](O[C@@H]7O[C@H](CO)[C@@H](O[C@H]8OC[C@](O)(CO)[C@H]8O)[C@H](O)[C@H]7O)[C@@](C)(CO)C6[C@H](O)C[C@@]5(C)[C@]3(C)C[C@H]4O)OC[C@H](O)[C@@H]2O)[C@H](O)[C@H](O)[C@H]1O[C@@H]1OC[C@@H](O)[C@H](O[C@@H]2OC[C@](O)(CO)[C@H]2O)[C@H]1O` (stereo not given in full), in assay [1], the molecule was called inactive. Moreover, the max response in assay [2] was 0.437%; in assay [3], -7.37%; in assay [4] it was 8.08%; in assay [5], -0.781%.

As to `CCC(O)C(C)C1CCC(C(C)C(=O)O)O1` (stereo not given), the call in assay [1] and in assay [4] was inactive. Moreover, the max response in assay [2] was -7.28%; in assay [3] it was 3.27%; in assay [5], 2.92%.

Regarding `CC(C)=CCC[C@](C)(O[C@@H]1O[C@H](CO[C@@H]2O[C@H](CO)[C@@H](O)[C@H](O)[C@H]2O)[C@@H](O)[C@H](O)[C@H]1O)C1CC[C@]2(C)[C@@H]1[C@H](O)CC1[C@@]3(C)CC[C@H](O[C@@H]4O[C@H](CO)[C@@H](O)[C@H](O)[C@H]4O[C@@H]4O[C@H](CO)[C@@H](O)[C@H](O)[C@H]4O)C(C)(C)[C@@H]3CC[C@]12C` (stereo not given in full), the max response in assay [1] was -3.43%; in assay [2], 0.0713%; in assay [3], 3.42%; in assay [4] it was -1.36%; in assay [5] it was 4.71%.
